# What was measured:
# Experiment in all cases: DAPPL (digital affinity profiling via proximity ligation, sequencing); 10 mM Tris-HCl pH 7.5, 50 mM NaCl, 1 mM DTT, 4% glycerol, room temperature, 30 min; GST-TFs on glutathione beads, 16-mer random dsDNA library, 0.1% formaldehyde crosslink after washing; high values mean tight binding
# Details in all cases: protein: recombinant; tags: N-terminal GST; dsDNA, one strand shown
# ELK1 = target: T1, ELK1 (Homo sapiens, UniProt P19419 1-428)
# T1 sequence: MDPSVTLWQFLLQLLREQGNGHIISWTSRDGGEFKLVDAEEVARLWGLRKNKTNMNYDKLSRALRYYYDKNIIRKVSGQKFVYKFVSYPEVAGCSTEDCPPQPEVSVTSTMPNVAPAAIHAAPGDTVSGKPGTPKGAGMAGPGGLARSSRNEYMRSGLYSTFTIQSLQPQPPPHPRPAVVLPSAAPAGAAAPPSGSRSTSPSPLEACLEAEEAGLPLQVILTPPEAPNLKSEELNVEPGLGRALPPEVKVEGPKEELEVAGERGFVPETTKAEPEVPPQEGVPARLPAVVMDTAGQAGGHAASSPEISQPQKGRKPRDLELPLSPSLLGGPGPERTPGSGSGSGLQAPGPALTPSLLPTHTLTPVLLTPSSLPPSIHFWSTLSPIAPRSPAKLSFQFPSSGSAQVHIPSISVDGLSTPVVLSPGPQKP
# Method in brief: (§1)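 Binding signal is each hexamer's read frequency for a factor divided by its frequency in the tag-only sample. The factors were GST-fused human transcription factors from yeast, captured on glutathione beads, DNA-barcoded and pooled with that sample. Pools were incubated with 200 nmole of a random double-stranded 16-mer DNA library in Tris/NaCl/DTT/glycerol buffer at room temperature for 30 min, then washed, crosslinked with 0.1% formaldehyde, proximity-ligated with BsaI/T4 ligase (1 h, 37 °C), PCR-amplified and sequenced on an Illumina NextSeq500.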
# GABPA = target: T2, GABPA (Homo sapiens, UniProt Q06546 1-454)
# T2 sequence: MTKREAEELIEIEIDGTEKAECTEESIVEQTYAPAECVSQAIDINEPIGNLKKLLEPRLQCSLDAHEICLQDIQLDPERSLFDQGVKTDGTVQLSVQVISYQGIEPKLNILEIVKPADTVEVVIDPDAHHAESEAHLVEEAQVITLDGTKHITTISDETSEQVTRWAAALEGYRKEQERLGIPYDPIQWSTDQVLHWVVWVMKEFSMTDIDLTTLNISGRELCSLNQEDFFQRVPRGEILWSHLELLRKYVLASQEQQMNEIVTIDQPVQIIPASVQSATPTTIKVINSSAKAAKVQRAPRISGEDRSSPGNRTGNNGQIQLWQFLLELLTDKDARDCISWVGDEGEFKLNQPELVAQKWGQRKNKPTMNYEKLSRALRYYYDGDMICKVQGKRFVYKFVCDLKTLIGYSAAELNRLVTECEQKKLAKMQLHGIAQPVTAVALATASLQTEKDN
# Method in brief: as §1
# ERG = target: T3, ERG (Homo sapiens, UniProt P11308 1-479)
# T3 sequence: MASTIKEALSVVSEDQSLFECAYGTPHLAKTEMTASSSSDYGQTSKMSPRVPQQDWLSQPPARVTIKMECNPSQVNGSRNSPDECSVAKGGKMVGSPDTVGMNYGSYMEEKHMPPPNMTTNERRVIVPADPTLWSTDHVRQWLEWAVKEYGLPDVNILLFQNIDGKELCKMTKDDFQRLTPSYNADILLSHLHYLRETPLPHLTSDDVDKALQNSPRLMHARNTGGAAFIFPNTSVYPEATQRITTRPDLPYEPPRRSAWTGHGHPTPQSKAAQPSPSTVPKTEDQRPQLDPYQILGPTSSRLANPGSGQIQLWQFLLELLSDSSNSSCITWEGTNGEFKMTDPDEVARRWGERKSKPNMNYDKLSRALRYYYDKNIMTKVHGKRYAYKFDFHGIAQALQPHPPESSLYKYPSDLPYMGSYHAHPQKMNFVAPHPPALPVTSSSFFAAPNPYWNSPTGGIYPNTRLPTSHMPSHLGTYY
# Method in brief: as §1
# ELF1 = ELF1 (Homo sapiens, UniProt P32519 1-619)
# ELF1, sequence (P32519 whole entry): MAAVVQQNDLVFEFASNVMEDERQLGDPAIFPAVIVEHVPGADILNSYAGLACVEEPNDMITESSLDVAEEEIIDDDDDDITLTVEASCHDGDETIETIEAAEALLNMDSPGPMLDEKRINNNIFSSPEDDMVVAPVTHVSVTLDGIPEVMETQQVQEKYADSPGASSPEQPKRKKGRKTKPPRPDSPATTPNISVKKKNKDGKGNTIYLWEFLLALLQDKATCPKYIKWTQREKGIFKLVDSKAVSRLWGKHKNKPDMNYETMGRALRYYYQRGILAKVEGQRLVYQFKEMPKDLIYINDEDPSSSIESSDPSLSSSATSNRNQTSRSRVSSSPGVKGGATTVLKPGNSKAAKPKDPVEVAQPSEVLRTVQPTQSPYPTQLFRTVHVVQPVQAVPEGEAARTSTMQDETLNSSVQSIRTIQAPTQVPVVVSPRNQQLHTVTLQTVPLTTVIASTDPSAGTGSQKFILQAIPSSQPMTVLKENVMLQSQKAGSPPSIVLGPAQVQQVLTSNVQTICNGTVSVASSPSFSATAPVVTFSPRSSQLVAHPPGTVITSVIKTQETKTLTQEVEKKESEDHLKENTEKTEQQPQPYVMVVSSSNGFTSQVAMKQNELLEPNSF
# Method in brief: as §1
# EHF = target: T4, EHF (Homo sapiens, UniProt Q9NZC4 1-300)
# T4 sequence: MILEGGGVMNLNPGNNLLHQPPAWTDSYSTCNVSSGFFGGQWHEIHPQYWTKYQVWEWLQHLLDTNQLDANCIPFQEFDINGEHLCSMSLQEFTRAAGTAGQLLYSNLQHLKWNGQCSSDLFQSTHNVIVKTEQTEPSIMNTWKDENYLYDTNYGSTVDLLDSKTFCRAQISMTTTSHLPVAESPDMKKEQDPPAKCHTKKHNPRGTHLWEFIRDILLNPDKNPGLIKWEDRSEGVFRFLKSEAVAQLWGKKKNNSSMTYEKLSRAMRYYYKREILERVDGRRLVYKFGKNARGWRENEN
# Method in brief: as §1
# SPIB = SPIB (Homo sapiens, UniProt Q01892 1-262)
# SPIB, sequence (Q01892 whole entry): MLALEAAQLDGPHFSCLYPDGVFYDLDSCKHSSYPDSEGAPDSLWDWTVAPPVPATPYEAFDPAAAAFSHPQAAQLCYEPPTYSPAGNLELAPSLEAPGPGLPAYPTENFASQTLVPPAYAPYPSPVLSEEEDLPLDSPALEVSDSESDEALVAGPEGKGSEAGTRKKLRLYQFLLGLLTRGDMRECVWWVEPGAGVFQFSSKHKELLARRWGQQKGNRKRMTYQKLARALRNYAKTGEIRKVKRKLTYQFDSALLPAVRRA
# Method in brief: as §1
# FEV = target: T5, FEV (Homo sapiens, UniProt Q99581 1-238)
# T5 sequence: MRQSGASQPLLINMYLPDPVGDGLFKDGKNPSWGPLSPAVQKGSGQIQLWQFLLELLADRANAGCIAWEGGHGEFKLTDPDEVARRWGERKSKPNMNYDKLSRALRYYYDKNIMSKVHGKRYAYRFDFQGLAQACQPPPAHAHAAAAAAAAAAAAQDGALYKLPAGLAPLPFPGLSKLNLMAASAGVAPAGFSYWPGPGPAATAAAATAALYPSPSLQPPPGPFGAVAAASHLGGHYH
# Method in brief: as §1
# ETV5 = ETV5 (Homo sapiens, UniProt P41161 1-510)
# ETV5, sequence (P41161 whole entry): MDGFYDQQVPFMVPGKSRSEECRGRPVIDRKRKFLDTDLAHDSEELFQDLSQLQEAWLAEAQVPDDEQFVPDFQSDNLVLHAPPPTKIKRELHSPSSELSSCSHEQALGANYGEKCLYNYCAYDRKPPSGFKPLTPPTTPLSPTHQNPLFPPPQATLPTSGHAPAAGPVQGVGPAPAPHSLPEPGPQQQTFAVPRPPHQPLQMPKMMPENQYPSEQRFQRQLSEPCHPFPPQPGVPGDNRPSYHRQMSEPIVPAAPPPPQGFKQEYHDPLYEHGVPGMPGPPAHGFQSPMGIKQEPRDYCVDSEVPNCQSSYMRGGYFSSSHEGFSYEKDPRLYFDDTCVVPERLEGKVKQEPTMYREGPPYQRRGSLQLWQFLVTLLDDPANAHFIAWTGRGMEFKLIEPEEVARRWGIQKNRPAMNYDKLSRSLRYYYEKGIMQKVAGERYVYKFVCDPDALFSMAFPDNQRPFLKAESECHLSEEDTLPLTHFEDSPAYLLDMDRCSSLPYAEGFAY
# Method in brief: as §1
# ELF4 = ELF4 (Homo sapiens, UniProt Q99607 1-663)
# ELF4, sequence (Q99607 whole entry): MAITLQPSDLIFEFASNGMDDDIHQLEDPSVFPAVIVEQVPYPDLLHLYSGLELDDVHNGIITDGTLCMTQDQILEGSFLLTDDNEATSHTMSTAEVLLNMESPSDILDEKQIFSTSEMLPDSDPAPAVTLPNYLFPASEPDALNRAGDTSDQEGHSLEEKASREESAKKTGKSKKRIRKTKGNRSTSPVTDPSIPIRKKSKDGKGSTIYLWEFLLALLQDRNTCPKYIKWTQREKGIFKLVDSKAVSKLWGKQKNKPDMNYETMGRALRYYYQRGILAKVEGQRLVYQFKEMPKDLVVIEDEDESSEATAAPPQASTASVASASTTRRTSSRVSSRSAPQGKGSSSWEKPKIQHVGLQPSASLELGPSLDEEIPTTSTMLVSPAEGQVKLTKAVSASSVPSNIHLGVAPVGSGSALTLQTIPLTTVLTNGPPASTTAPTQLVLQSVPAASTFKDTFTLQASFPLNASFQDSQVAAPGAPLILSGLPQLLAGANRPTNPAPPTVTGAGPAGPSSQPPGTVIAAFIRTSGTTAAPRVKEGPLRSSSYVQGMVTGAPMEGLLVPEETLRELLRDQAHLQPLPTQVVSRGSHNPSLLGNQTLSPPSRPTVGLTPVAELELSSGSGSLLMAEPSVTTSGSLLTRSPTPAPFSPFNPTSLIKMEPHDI
# Method in brief: as §1
# ELK4 = target: T6, ELK4 (Homo sapiens, UniProt P28324-2 1-405)
# T6 sequence: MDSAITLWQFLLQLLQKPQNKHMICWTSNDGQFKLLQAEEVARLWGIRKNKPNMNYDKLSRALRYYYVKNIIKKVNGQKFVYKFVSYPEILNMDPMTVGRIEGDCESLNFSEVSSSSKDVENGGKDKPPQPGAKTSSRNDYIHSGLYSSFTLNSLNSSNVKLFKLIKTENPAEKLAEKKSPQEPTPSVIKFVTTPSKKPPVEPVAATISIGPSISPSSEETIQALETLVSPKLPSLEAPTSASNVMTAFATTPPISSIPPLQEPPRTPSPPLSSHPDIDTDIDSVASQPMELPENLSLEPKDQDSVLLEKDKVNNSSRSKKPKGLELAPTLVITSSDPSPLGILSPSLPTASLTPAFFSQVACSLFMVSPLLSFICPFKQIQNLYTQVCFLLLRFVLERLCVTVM
# Method in brief: as §1
# ELF3 = target: T7, ELF3 (Homo sapiens, UniProt P78545 1-371)
# T7 sequence: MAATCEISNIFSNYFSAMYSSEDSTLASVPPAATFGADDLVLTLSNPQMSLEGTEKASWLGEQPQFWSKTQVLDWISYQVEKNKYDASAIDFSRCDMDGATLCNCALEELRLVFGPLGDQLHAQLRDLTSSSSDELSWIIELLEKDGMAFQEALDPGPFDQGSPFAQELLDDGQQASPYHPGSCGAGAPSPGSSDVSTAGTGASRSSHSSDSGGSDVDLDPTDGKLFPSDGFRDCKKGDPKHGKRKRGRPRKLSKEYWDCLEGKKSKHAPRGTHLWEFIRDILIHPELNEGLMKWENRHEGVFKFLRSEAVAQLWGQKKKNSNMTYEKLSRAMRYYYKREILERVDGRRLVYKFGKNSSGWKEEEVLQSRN
# Method in brief: as §1
# ETV1 = ETV1 (Homo sapiens, UniProt P50549 1-477)
# ETV1, sequence (P50549 whole entry): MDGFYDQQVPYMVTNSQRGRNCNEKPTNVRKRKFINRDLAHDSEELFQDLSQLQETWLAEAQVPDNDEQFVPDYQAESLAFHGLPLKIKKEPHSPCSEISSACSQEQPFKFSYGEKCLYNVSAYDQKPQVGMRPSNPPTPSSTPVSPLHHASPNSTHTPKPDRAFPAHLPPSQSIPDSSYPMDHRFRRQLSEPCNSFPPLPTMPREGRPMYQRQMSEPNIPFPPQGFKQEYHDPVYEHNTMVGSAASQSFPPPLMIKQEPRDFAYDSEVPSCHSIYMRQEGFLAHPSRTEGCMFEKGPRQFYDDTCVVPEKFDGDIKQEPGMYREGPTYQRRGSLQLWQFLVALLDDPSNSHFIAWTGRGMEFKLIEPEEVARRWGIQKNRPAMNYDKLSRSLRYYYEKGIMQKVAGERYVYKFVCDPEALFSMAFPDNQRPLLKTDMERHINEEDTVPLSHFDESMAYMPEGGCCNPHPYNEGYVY
# Method in brief: as §1
# ERF = target: T8, ERF (Homo sapiens, UniProt P50548 1-548)
# T8 sequence: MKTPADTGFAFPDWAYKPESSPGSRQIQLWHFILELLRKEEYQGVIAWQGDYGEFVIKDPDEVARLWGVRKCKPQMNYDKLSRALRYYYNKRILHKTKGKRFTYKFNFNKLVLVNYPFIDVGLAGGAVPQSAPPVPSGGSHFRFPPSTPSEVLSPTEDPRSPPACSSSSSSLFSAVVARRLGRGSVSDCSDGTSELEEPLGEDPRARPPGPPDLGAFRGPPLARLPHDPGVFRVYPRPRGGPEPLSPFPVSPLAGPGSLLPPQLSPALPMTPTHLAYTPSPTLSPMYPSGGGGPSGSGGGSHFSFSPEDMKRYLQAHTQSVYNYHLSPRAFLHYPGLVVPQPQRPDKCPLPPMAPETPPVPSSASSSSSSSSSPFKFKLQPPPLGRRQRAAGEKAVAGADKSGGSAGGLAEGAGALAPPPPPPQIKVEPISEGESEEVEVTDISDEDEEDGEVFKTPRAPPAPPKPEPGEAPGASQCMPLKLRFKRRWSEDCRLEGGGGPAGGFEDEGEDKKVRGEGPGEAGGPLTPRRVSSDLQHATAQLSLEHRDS
# Method in brief: as §1
# ETV3L = target: T9, ETV3L (Homo sapiens, UniProt Q6ZN32 1-361)
# T9 sequence: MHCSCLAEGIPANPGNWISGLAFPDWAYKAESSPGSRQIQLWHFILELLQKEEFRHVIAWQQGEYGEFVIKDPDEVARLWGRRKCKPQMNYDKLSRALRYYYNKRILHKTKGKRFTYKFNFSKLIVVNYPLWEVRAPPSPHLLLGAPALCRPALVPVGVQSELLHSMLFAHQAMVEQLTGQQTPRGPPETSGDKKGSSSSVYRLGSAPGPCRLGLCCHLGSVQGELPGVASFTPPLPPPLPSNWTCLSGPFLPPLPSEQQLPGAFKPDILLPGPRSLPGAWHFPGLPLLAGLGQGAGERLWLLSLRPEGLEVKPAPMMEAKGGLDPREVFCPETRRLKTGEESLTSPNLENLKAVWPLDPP
# Method in brief: as §1
# ETS2 = target: T10, ETS2 (Homo sapiens, UniProt P15036 1-469)
# T10 sequence: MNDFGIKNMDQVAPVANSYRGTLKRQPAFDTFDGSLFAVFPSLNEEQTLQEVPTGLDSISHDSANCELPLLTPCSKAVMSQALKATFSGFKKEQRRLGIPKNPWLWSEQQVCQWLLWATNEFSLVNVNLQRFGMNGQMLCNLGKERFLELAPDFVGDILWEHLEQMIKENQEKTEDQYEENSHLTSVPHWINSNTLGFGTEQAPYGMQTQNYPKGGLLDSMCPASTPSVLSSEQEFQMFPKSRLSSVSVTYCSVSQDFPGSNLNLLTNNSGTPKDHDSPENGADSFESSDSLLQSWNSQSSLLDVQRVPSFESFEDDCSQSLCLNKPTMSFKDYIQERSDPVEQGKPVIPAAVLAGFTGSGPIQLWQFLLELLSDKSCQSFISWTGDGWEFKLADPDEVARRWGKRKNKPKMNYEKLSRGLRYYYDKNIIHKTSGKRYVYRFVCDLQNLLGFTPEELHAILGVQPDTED
# Method in brief: as §1
# SPDEF = target: T11, SPDEF (Homo sapiens, UniProt O95238 1-335)
# T11 sequence: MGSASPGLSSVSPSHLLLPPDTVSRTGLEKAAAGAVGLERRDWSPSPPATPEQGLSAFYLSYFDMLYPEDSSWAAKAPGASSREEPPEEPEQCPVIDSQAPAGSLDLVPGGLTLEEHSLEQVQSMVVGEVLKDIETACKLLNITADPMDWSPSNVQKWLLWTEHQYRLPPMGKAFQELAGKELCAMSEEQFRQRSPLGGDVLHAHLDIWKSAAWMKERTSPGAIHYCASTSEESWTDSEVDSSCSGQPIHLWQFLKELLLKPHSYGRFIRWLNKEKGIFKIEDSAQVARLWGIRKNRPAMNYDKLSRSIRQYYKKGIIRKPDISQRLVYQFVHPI
# Method in brief: as §1
# ETV7 = target: T12, ETV7 (Homo sapiens, UniProt Q9Y603 1-341)
# T12 sequence: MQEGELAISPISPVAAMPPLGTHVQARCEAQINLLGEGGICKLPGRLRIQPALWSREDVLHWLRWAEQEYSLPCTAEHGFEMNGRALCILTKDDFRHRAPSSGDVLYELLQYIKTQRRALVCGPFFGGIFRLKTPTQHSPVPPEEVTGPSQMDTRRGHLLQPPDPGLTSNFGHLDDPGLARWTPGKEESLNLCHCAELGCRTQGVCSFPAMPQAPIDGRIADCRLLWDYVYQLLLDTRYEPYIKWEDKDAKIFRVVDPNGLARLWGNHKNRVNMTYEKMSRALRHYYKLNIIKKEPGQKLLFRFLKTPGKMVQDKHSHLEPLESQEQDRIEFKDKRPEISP
# Method in brief: as §1
# ETV3 = target: T13, ETV3 (Homo sapiens, UniProt P41162-2 1-143)
# T13 sequence: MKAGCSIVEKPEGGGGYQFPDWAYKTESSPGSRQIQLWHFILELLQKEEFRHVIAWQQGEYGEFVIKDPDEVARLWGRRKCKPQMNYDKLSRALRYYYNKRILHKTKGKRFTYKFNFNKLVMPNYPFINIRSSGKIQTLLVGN
# Method in brief: as §1
# ETV6 = ETV6 (Homo sapiens, UniProt P41212 1-452)
# ETV6, sequence (P41212 whole entry): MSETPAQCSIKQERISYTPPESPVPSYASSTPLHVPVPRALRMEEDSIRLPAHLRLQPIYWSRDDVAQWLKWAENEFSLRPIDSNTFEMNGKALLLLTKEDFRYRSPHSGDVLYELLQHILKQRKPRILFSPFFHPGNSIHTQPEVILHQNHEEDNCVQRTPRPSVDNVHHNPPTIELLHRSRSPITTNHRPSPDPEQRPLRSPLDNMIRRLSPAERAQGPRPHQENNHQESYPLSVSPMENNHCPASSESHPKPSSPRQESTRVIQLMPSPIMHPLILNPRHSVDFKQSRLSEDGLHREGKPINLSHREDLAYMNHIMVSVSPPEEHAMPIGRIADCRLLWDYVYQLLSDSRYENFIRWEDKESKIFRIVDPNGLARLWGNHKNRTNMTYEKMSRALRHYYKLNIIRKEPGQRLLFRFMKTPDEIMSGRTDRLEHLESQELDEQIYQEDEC
# Method in brief: as §1
sequence,measurement,setting,value
GGCTAC,binding signal,ELK1,"1.12 fold enrichment (6-mer frequency, TF over GST control)"
same,binding signal,GABPA,"1.18 fold enrichment (6-mer frequency, TF over GST control)"
same,binding signal,ERG,"1.09 fold enrichment (6-mer frequency, TF over GST control)"
same,binding signal,ELF1,"1.26 fold enrichment (6-mer frequency, TF over GST control)"
same,binding signal,EHF,"1.07 fold enrichment (6-mer frequency, TF over GST control)"
same,binding signal,SPIB,"1.16 fold enrichment (6-mer frequency, TF over GST control)"
same,binding signal,FEV,"1.1 fold enrichment (6-mer frequency, TF over GST control)"
same,binding signal,ETV5,"1.22 fold enrichment (6-mer frequency, TF over GST control)"
same,binding signal,ELF4,"1.17 fold enrichment (6-mer frequency, TF over GST control)"
same,binding signal,ELK4,"1.1 fold enrichment (6-mer frequency, TF over GST control)"
same,binding signal,ELF3,"1.18 fold enrichment (6-mer frequency, TF over GST control)"
same,binding signal,ETV1,"1.12 fold enrichment (6-mer frequency, TF over GST control)"
same,binding signal,ERF,"1.12 fold enrichment (6-mer frequency, TF over GST control)"
same,binding signal,ETV3L,"1.16 fold enrichment (6-mer frequency, TF over GST control)"
same,binding signal,ETS2,"1.2 fold enrichment (6-mer frequency, TF over GST control)"
same,binding signal,SPDEF,"1.22 fold enrichment (6-mer frequency, TF over GST control)"
same,binding signal,ETV7,"1.26 fold enrichment (6-mer frequency, TF over GST control)"
same,binding signal,ETV3,"1.07 fold enrichment (6-mer frequency, TF over GST control)"
same,binding signal,ETV6,"1.2 fold enrichment (6-mer frequency, TF over GST control)"
